# HepG2 viability – HepG2 cytotoxicity, counter-screen for TGF-b inhibitors. actives 0.76% (n = 410,000). Potency, µM (series often up to 46.1 µM), inactives show at the top dose activity change, negative = cytotoxicity, most hits filed as cytotoxic. HepG2 CAGA-GFP viability, ATP luminescence, 18 h
#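 HepG2 CAGA-GFP cells (1000/well, DMEM with 1% FBS) received compound, then TGF-beta at 500 pg/mL final, and were incubated 18 hours at 37 degrees C. Viability was read by CellTiter-Glo luminescence. Media-only wells were set as complete cell-killing and DMSO as no toxicity.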
# TGFb SMAD3 inh – TGF-b pathway inhibition. HepG2 CAGA-GFP TGF-b/SMAD3 reporter, GFP fluorescence, 18 h; TGF-beta stimulated, 500 pg/mL final. AID 588855. Potency, µM (doses to about 46.1 µM), inactives show top-dose activity, negative = inhibition, usual class: inhibitors. actives 1.2% (n = 410,000); also: % is scaled to controls: 0 for no effect and ±100 for the full control effect; nearly all actives have a fitted effect of over 65% in size
#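 First, reporter cells (HEPG2 CAGA-GFP) rested 2 h at 37 degrees C. Next, compounds were pinned in and TGF-beta added to 500 pg/mL final. After 18 h, GFP was imaged per cell and summed per well.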
# TDP1 cell noCPT – qHTS for Inhibitors of human tyrosyl-DNA phosphodiesterase 1 (TDP1): qHTS in cells in absence of CPT; DT40 Tdp1-/- hTDP1 cells, no CPT, ATP luminescence, 48 h; Potency, µM (series often up to 46.2 µM), for the others: at the top dose activity change, negative = growth inhibition, usual class: inhibitors; actives 15% (n = 420,000); AID 686978, 2013; also: % is scaled to controls: 0 for no effect and ±100 for the full control effect; nearly all actives have a fitted effect of over 55% in size
#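 Growth kinetics read by CellTiter-Glo luminescence after ≥48 hr at 37 °C. Cells: DT40 Tdp1-/- stably carrying human TDP1, 400 per well, compound exposure in the absence of CPT (DMSO vehicle).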
# TDP1 cell CPT – DT40-hTDP1 cell growth loss with CPT; Potency, µM (series often up to 46.2 µM), inactives show at the highest dose activity change, negative = growth inhibition, hits mostly inhibitors; actives 12% (n = 420,000); chicken DT40 Tdp1-/-;hTDP1 cells + 20 nM CPT, ATP luminescence, 48 h; AID 686979; also: % is scaled to controls: 0 for no effect and ±100 for the full control effect; nearly all actives have a fitted effect of over 55% in size
#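 Cell growth measured by CellTiter-Glo luminescence after a minimum 48 h, 37 C compound exposure with 20 nM CPT in Tdp1-knockout DT40 cells stably expressing hTDP1, seeded 400/well; qHTS titration format.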
# ATXN viability – cell viability loss in ATXN counter-screen. S2 cells (HEK-293 line with an ATXN2-luciferase reporter) viability, CellTiter-Fluor protease fluorescence, 24 h. Potency, µM (highest dose often 56.7 µM), most hits filed as cytotoxic. actives 0.49% (n = 400,000). AID 651635; also: nearly all actives have a fitted effect of over 40% in size
# ATXN2 expr inh – ATXN2 expression inhibition | HEK-293 ATXN2-luciferase reporter, luminescence, 24 h | Potency, µM (highest dose often 57 µM), inactives show at the highest dose activity change, negative = inhibition, usual class: inhibitors | actives 0.72% (n = 360,000) | AID 1745845; also: % is scaled to controls: 0 for no effect and ±100 for the full control effect; nearly all actives have a fitted effect of over 55% in size
#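 ATXN2-luciferase reporter cells (luciferase flanked by upstream and downstream ATXN2 gene portions) were treated 24 h at 37 °C with compounds at up to 57 uM. SteadyGlo luminescence gave expression; GF-AFC fluorescence gave viability.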
# * marks the source's active call; other numbers are inactive results; i = inactive; ? = inconclusive; . = no result shown; [ ] = dose if it differs, or a comment. Hits are enriched below; roughly 17% of the tested compounds scored in any of these assays. Calls follow the shape of the dose curve; as a rule, active = well fitted curve in the direction sought with a large enough effect; inconclusive = small, poorly fitted or top-dose-only effect, or another doubt; inactive = no such curve, though single readings can be large; an effect the other way counts as inactive or inconclusive. Potency is read from the fitted curve at half-maximal effect.
SMILES,HepG2 viability,TGFb SMAD3 inh,TDP1 cell noCPT,TDP1 cell CPT,ATXN viability,ATXN2 expr inh
COC(=O)c1cc(Br)cn1S(=O)(=O)c1ccccc1,11%,37%,?,?,i,1%
Cc1ccc(Nc2nc(-c3ccc(F)cc3)cs2)nc1,-40%,14%,?,?,i,.
COC(=O)CSc1nnc2n(C3CCCCC3)c(=O)c3c4c(sc3n12)CCCC4,-15%,-21%,?,29µM*,i,-13%
CC(C)n1c(NCc2cc(Cl)ccc2O)nc2ccccc21,-40%,?,18µM*,?,?,28µM*
O=C(Cn1cnc2ccccc2c1=O)NNC(=O)c1cccc([N+](=O)[O-])c1,-5%,11%,-4%,14%,i,.
CNS(=O)(=O)c1cc(-c2nnc(N3CCOCC3)c3ccccc23)ccc1C,-2%,5%,-3%,-1%,i,.
Cc1cc(C)c(NC(=O)c2cn3c4c(c(N5CCN(C)CC5)c(F)cc4c2=O)OCC3C)c(C)c1 (stereo not given),1%,-10%,?,18µM*,?,-38%
CC(=O)N1SC(N)=NC1c1ccccc1 (stereo not given),-1%,-6%,-12%,4%,i,-28%
Cc1ccc2nc(SCC(=O)Nc3cccc(S(=O)(=O)NC4=NCCCCC4)c3)[nH]c2c1,-13%,-16%,?,?,i,-21%
S=C(Nc1ccccc1)Nc1ccc(OCc2ccc(Cl)cc2Cl)cc1,-6%,-24%,?,18µM*,i,1µM*
O=C1NC(=S)S/C1=C/c1ccc(N2CCOCC2)o1,-35%,-3%,?,?,.,9%
CC(=O)c1c(C)[nH]c(C(=O)OCc2ccccc2F)c1C,-5%,-15%,21µM*,15µM*,i,43%
CC1CN(CC(=O)Nc2ccccc2Sc2ccccc2)CC(C)O1 (stereo not given),2%,-2%,23µM*,23µM*,i,-1%
COC(=O)C1CCN(Cc2ccc3c(c2)CN(C(=O)c2ccnn2C)CCO3)CC1,.,.,-3%,1%[9.04 µM],i,.
CCN(CC)c1ccc(/C=N/NC(=O)CC(C)C)cc1,-17%,-2%,?,2%,i,13%
Brc1ccc(/C=N/Nc2ccccn2)cc1,-22%,?,-20%,-1%,i,62%
O=C(C[n+]1cccc2cccc(O)c21)c1ccc(Cl)cc1,-9%,-28%,?,?,.,.
Cc1ccc(CNc2ccccc2C(=O)O)s1,-39%,3%,-1%,-1%,i,.
CC(=O)Nc1ccc(NC(=O)CN(C)S(=O)(=O)c2ccc3ccccc3c2)cc1,-1%,-1%,1%,0%,i,-8%
CCc1cc(Cn2nc(-c3ccccc3)cc2C(=O)NCc2cccc(Br)c2)on1,-22%,?,16µM*,?,?,-22%
O=C(Nc1cccc(C(F)(F)F)c1)OCCN1CCN(Cc2ccccc2)CCC1=O,-14%,?,?,21µM*,i,?
CCCCCc1c(-c2ccccc2)ncn1CCc1ccccc1OC,.,.,15µM*,23µM*,?,0%
CCC(C)C(=O)Nc1nc(C)c(-c2csc(Nc3ccc(Cl)cc3)n2)s1 (stereo not given),-8%,?,9.2µM*,16µM*,i,-37%
CCc1ccc2[nH]c(=O)c(CN(Cc3ccccc3OC)C(=O)Nc3ccccc3OC)cc2c1,-21%,-15%,23µM*,18µM*,i,-17%
CCN(CC)S(=O)(=O)c1ccc(NC(=O)C(C)N(c2ccc(OC)cc2)S(C)(=O)=O)cc1 (stereo not given),-17%,-1%,18µM*,?,i,3%
SMILES,HepG2 viability,TGFb SMAD3 inh,TDP1 cell noCPT,TDP1 cell CPT,ATXN viability,ATXN2 expr inh
CCCCNC(=O)CSc1nc2ccccc2nc1Cc1ccc(C)cc1,5%,0%,-12%,-7%,i,11%
Cc1cc(O)c(NC(=O)c2cc([N+](=O)[O-])ccc2Cl)cc1C,-15%,-17%,-27%,?,i,-18%[11.3 µM]
CCCc1ccc(C(=O)NNc2ccccc2F)cc1,-9%,-6%,-3%,-13%,i,.
COc1ccc(C(=O)N/N=C/c2ccc3cccc(OCc4ccccc4)c3n2)cc1,-24%,-10%,8.2µM*,?,?,?
CCCC(=O)c1c[nH]c(C(=O)NCc2ccco2)c1,0%,5%,-28%,-10%,i,-2%
CC1CCN(C2=C(NS(=O)(=O)c3ccccc3)C(=O)c3ccccc3C2=O)CC1,-39%,?,?,?,?,-7%
COc1ccc(C2=Nc3ccccc3N(C(=O)c3ccc4ncccc4c3)C2C(=O)NC2CCCC2)cc1 (stereo not given),.,.,9.2µM*,8.2µM*,.,.
Cc1ccc(C(C)C)c(OCC(=O)Nc2ccccc2N2CCN(C)CC2)c1,-60%,?,15µM*,?,?,?
